Sampled rows, rich in hits. Any-hit rate of the full collection: about 12%.
Cycloheximide cs: counter-screen hit for Shiga toxin inhibitors, cycloheximide. actives 12% (n = 300,000). max response, %. cell reporter, cycloheximide protein synthesis inhibition counterscreen; in the data active = max response mostly above about 13%, no sharp cut-off; inactive = mostly below about 14%; note: read at 38.3 µM for the half of the compounds with a filed dose; 0% is about no effect
SARS PLpro yeast: inhibitors of SARS-CoV papain-like protease in yeast; S. cerevisiae expressing SARS-CoV PLpro, growth rescue; Potency, µM (titrated, usually from 32.9 µM), for the others: at the top dose activity, positive = growth rescue, usual class: activators; actives 0.19% (n = 330,000); note: potency is the fitted concentration of half-maximal effect; 0% is about no effect; nearly all actives have a fitted effect of over 55% in size
NS1 function inh: inhibitors of influenza NS1 protein function. Potency, µM (doses to about 46.1 µM), for inactives: at the top dose activity, positive = more growth. actives 0.4% (n = 270,000). AID 2326; note: potency is the fitted concentration of half-maximal effect; actives are rising curves; nearly all actives have a fitted effect of over 50% in size
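Compounds were scored for reversing the slow growth caused by influenza A NS1 in S. cerevisiae, measured by optical density at 600 nm. Assay medium contained 2% galactose at pH 6.0; NS1-free yeast of the same strain were the positive control.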
Shiga toxin inh: blocks Shiga toxin action in Vero cells; Vero cells, Shiga toxin protein synthesis inhibition reporter; inhibition, % at 38.7 µM; actives 9.2% (n = 290,000); AID 2315; in the data active = inhibition mostly above about 28%, no sharp cut-off; inactive = mostly below about 43%; note: 0% is about no effect
An asterisk follows results filed as active; ? = inconclusive; / = no result given; + = active, no number. Unless noted, calls come from the whole dose curve.

SMILES	Cycloheximide cs	SARS PLpro yeast	NS1 function inh	Shiga toxin inh
O=C(Nc1ccccc1F)NC1CC1	23.0	4.7%	/	52.1*
Cc1ccnc(NCc2ccc(Br)cc2)c1	38.4*	1.0%	0.6%	34.6*
C[C@]12CCC(=O)C[C@@H]1CC[C@@H]1[C@@H]2CC[C@]2(C)[C@@H](C(=O)COC(=O)CCC(=O)O)CC[C@@H]12	-3.6	-2.0%	5.6%	-4.2
O=C(Cn1nnc(-c2ccccc2NC(=O)c2ccccc2)n1)Nc1ccc2c(c1)OCCO2	-1.4	0.3%	-4.9%	6.3
CCOC(=O)c1ccc(NS(=O)(=O)c2c(C)[nH]c(C)c2C(=O)N2CCCCC2)cc1	0.2	-1.0%	7.9%	-6.5
Cc1csc(NC(=O)c2cccn2C)n1	61.8*	-6.7%	5.9%	102.1*
CN(C)S(=O)(=O)c1ccc(C(=O)OCC(=O)NCc2ccccc2)cc1	-1.8	-1.5%	/	-6.2
COCCNC(=O)Cn1c(=O)n(CCCCCC(=O)Nc2ccccc2)c(=O)c2sccc21	1.4	2.4%	-5.3%	-0.4
Cc1nc2c(n1O)CCC/C2=N\O	0.5	5.0%	9.7%	-12.4
Clc1cnc(N/N=C/c2cccs2)c(Cl)c1	35.7*	?	-147.4%	127.9*
O=C(NC1CCCCCC1)C1CCC(=O)N(Cc2ccccc2F)C1 (configuration not stated)	26.7*	2.0%	-5.0%	25.8
Cc1ccc(S(=O)(=O)NN=Cc2ccc(N3CCOCC3)cc2)cc1[N+](=O)[O-]	/	-6.1%	/	/
Clc1ccccc1-c1nnc(-c2cccnc2)o1	25.5*	1.1%	-11.4%	58.1
Cc1ccc(/C=C2\SC(N)=NC2=O)s1	15.3	-7.6%	-1.2%	12.5
COc1ccc(/C=C2/C(=N)N3N=C(CC(=O)N4CCCC4)SC3=NC2=O)cc1OC	-3.7	-16.2%	5.4%	-6.1
CCCCCCN(C(=O)CCCCCN1C(=O)NC(c2ccc(C(C)(C)C)cc2)C(C(=O)OCc2ccccc2)=C1C)C(C(=O)NCCCC)c1ccc(OCC(=O)OC)c(C(=O)OC)c1 (configuration not stated)	-2.6	0.4%	8.91µM*	-3.4
Cc1cc(C)c(C)c(S(=O)(=O)NNC(=O)c2cccc(S(=O)(=O)N3CCOCC3)c2)c1C	-2.8	-16.1%	-5.0%	-7.5
Cc1cccc(C(=O)NCC(=O)NNC(=O)c2ccccc2O)c1	/	2.2%	/	/
O=C1NC(=O)N(c2ccc3c(c2)OCO3)C(=O)/C1=C/c1cccs1	1.1	-0.1%	/	48.7*
CC(=O)Nc1ccccc1-c1nnn(CC(=O)Nc2ccc3c(c2)OCCO3)n1	24.5*	-2.8%	-67.7%	45.4
CC(C)c1ccc(/C=C/c2ccc(=O)n(C)n2)cc1	26.6*	-0.4%	/	92.9*
CCOC(=O)N1CCN(Cc2nc3cc(NC(=O)c4ccco4)ccc3n2CC)CC1	22.9*	-0.7%	-22.5%	32.4
N#CC1=C(c2ccccc2)/C(=C/c2ccccc2)OC1=O	-4.9	-49.4%	-3.5%	-5.4
COC(=O)[C@]1(Cc2ccccc2)N[C@H](CN(C)C(=O)Nc2ccc(F)cc2)[C@@H]2C(=O)N(Cc3ccccc3)C(=O)[C@@H]21	/	-6.5%	/	/
O=C(Cc1nc2ccccc2[nH]c1=O)c1ccccc1	51.1*	-4.4%	/	68.9*
SMILES	Cycloheximide cs	SARS PLpro yeast	NS1 function inh	Shiga toxin inh
O=C(NCC(c1ccco1)N1CCCC1)c1ccc(Cl)c(S(=O)(=O)N2CCc3ccccc32)c1 (configuration not stated)	/	9.2%	/	/
CCCN1C(=O)c2ccc(C(=O)Nc3ccccc3C(=O)O)cc2C1=O	15.6*	-1.2%	-2.0%	46.5
Cc1ccc(C(=O)OC(C)C(=O)c2cc(C)c(C)cc2C)o1 (configuration not stated)	20.4*	/	-8.3%	27.1
COc1cccc2cc(C(=O)N3CCc4ccccc4C3)c(=O)oc12	24.3*	-8.0%	-19.7%	39.4
CNS(=O)(=O)c1ccc(NC(=S)Nc2ccc3c(c2)OCO3)cc1	28.5*	-0.8%	2.9%	55.4*
O=C(Cn1nnc(-c2ccc(OCc3ccccc3F)cc2)n1)N1CCOCC1	20.6*	-1.6%	5.0%	+
O=C(Cc1ccc(Cl)cc1)N/N=C/c1cccs1	-4.0	0.3%	1.0%	5.8
O=C1Oc2ccccc2C(=O)/C1=C\N1C(=O)N/C(=C\c2ccccc2O)C1=O	/	/	2.7%	/
COc1ccc(OCC(=O)Nc2ccc3nc(C)sc3c2)cc1	-3.2	0.1%	/	-11.3
O=C(NCc1ccccn1)Nc1ccc(Cl)c(Cl)c1	25.8*	-8.0%	-93.3%	54.6*
CC1C(=O)NN=C1C(=O)N/N=C\c1ccc(O)cc1O (configuration not stated)	24.0*	?	7.1%	29.9
COc1ccc(NC(=O)Nc2ccc3oc(C)nc3c2)cc1	30.1*	-1.7%	-1.0%	67.4*
Oc1ccccc1C=NCCN=Cc1ccccc1O	0.6	-0.4%	2.1%	27.7
COc1ccc2cnn(CCOc3cc(C)ccc3C(C)C)c(=O)c2c1OC	-2.0	14.5%	-17.8%	19.8
CC(C)(C)OC(=O)N1CCC[C@H]1C(=O)N/N=C/c1ccc2nccnc2c1	16.7	0.3%	1.4%	-4.1
CN(C)S(=O)(=O)c1cccc(COC(=O)CN2C(=O)NC3(CCCC3)C2=O)c1	-1.1	5.8%	11.6%	16.1
O=C(Nc1ccc(S(=O)(=O)N2CCOCC2)cc1)c1c(F)cccc1F	-5.7	0.6%	19.3%	13.0
OCCNc1ncnc2c1ncn2[C@@H]1O[C@@H](CO)[C@H](O)[C@@H]1O	/	/	-3.9%	/
CC(C)c1nnc(SCC(=O)NC(C)(C)C)n1C	-1.9	-1.0%	1.0%	18.5
COc1ccc(Cl)cc1C(=O)Nc1ccc(Br)c(C)n1	5.5	1.3%	-1.2%	-3.1
CCOC(=O)c1ccc(S(=O)(=O)N2CCN(CCc3ccncc3)CC2)cc1	/	-5.4%	/	/
CCN(CC)S(=O)(=O)c1ccc(OC)c(NC(=O)Cc2cccs2)c1	32.3*	0.1%	-1.4%	-11.4
Oc1c(Cl)cccc1C=Nc1cc(C(F)(F)F)ccc1N1CCCC1	1.7	2.4%	14.9%	11.1
O=C(CN1CCCCC1)NC(=O)NC1CCCC1	23.2*	-2.5%	/	55.5*
Cc1ccc(/C=N/c2sc3c(c2C#N)CCC3)s1	54.7*	-4.7%	0.1%	113.7*
SMILES	Cycloheximide cs	SARS PLpro yeast	NS1 function inh	Shiga toxin inh
CCNC(=O)NC(=O)COc1ccccc1C#N	36.4*	-4.1%	-13.9%	81.1*
CCN(CC1CCCO1)C(=O)c1cc(COc2ccc(OC)cc2Cl)on1 (configuration not stated)	15.7*	4.2%	-5.7%	13.7
O=C(C=C=Nc1ccccc1)C(=O)N=C=Cc1ccccc1	24.1*	0.9%	0.4%	71.7*
CSc1ccccc1OCc1cc(C(=O)N(C)CC2COCCO2)no1 (configuration not stated)	30.4*	4.4%	-0.3%	60.5*
CN(C)/C=N/c1c(C(=O)NCc2ccccc2)nnn1Cc1ccccc1	2.5	-4.8%	-2.5%	-6.9
COc1ccc(CNc2cc(C)ccn2)cc1	37.5*	0.8%	-0.8%	97.3*
Cc1ccc2cc3c(nc2c1)OCC3	32.0*	1.8%	-7.2%	47.4*
Cn1c(CO)cnc1SCC(=O)c1ccc(Cl)cc1	17.8	2.0%	/	31.4
